# Reference: PubChem BioAssay (NCI)
# About 83,000 compounds went through this panel and 20% of them were active in at least one assay; those are over-represented in the sample as a whole.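 Treatment: one concentration, 48 hours, 96-well format. Scoring: percent growth, with anything below 10 considered active.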 A number with no mark means an inactive call. The source made the active and inactive calls.
# How the values were obtained:
# Experiment in all cases: NCI-60 one-dose screen, 48 h (100 = growth as untreated, 0 = no growth, -100 = all killed)
# Details in all cases: 10 µM
# NCI-H23 lung = system: NCI-H23 lung
# NCI-H226 lung = system: NCI-H226 lung
# NCI-H322M lung = system: NCI-H322M lung
# HOP-62 NSCLC = system: HOP-62 NSCLC
# NCI-H460 lung = system: NCI-H460 lung
# HOP-92 NSCLC = system: HOP-92 NSCLC
# NCI-H522 lung = system: NCI-H522 lung
# A549/ATCC NSCLC = system: A549/ATCC NSCLC
# 786-0 renal = system: 786-0 renal
# COLO 205 colon = system: COLO 205 colon
# DU-145 prostate = system: DU-145 prostate
# K-562 leukemia = system: K-562 leukemia
# MALME-3M melanoma = system: MALME-3M melanoma
# MDA-MB-231 breast = system: MDA-MB-231 breast
# RXF 393 renal = system: RXF 393 renal
# SF-268 CNS = system: SF-268 CNS
# SF-295 CNS = system: SF-295 CNS
# SF-539 CNS = system: SF-539 CNS
# UACC-257 melanoma = system: UACC-257 melanoma
# M14 melanoma = system: M14 melanoma
Structure (SMILES),growth (NCI-H23 lung),growth (NCI-H226 lung),growth (NCI-H322M lung),growth (HOP-62 NSCLC),growth (NCI-H460 lung),growth (HOP-92 NSCLC),growth (NCI-H522 lung),growth (A549/ATCC NSCLC),growth (786-0 renal),growth (COLO 205 colon),growth (DU-145 prostate),growth (K-562 leukemia),growth (MALME-3M melanoma),growth (MDA-MB-231 breast),growth (RXF 393 renal),growth (SF-268 CNS),growth (SF-295 CNS),growth (SF-539 CNS),growth (UACC-257 melanoma),growth (M14 melanoma)
CCOC(=O)CSC(=S)SCC(=O)OCC,110%,106%,118%,105%,107%,108%,67.7%,99%,103%,127%,107%,95.6%,98%,118%,109%,113%,103%,94.1%,82.8%,97.9%
Nc1ccccc1NC(=O)CCCCCCC(=O)Nc1ccc2c(c1)/C(=C/c1ccc[nH]1)C(=O)N2,60.7%,45.5%,40.6%,52.2%,27.5%,8.25% (active),11.7%,47%,38.2%,79.4%,28.7%,46.8%,20%,55.5%,21.2%,23.3%,49.9%,17%,63.5%,50.4%
O=S(=O)(O)C1(O)CCCCC1,93.3%,95.4%,89.5%,81.8%,48%,101%,91.7%,98.9%,102%,96.1%,54.1%,85.3%,86.9%,84.4%,89.4%,104%,82.5%,84%,102%,91.2%
CC(C)OCc1cc(CN2CCN(c3cccc(Cl)c3)CC2)c(O)c2ncccc12,-44.8% (active),1.5% (active),-10.6% (active),-0.196% (active),0.361% (active),-35.2% (active),-26.2% (active),-5.68% (active),0.332% (active),-43.1% (active),11.8%,3.38% (active),-40.6% (active),-41.9% (active),-14.9% (active),5.89% (active),-71.8% (active),-6.98% (active),-36.7% (active),-17% (active)
COc1cc(-c2cc(-c3ccc(C)cc3)nc3nc(N)[nH]c(=O)c23)ccc1Oc1ccnc2cc(Cl)ccc12,107%,73.3%,80.6%,98.4%,96%,70.4%,92.5%,78.7%,98.1%,107%,87.7%,74.4%,104%,66.6%,77.8%,77.4%,101%,103%,90.1%,101%
COc1cccc(-c2nnc(COc3ccc(-c4nc5ccccc5[nH]4)cc3OC)o2)c1,92.7%,105%,97.6%,108%,96.5%,93.8%,96.7%,97.1%,96.2%,85.4%,98.9%,55.5%,89.9%,91.7%,104%,103%,101%,104%,109%,103%
Cc1ccc(-c2cc(C(=O)Nc3ccc(S(=O)(=O)N4CCCCC4)cc3)[nH]n2)c(O)c1,55.4%,76.5%,89.3%,90.7%,51.6%,56.1%,72.1%,52.2%,62.3%,55.3%,64.8%,17.9%,74%,56.1%,50.7%,69.9%,62.4%,48.8%,52%,62.2%
COc1ccc(-c2nc(-c3nc4ccc(OC)cc4[nH]3)c3ccccn23)cc1,90.5%,75.1%,65%,63%,67.7%,13.9%,62.8%,48%,84.4%,95.1%,71.9%,25.5%,104%,83%,75.7%,57.5%,52%,90.2%,92.9%,77.5%
O=C(CSc1nnc(-c2ccc(Cl)cc2)o1)c1ccccc1,88.7%,96.3%,119%,91.1%,105%,107%,78.6%,73.2%,92.8%,108%,101%,102%,112%,95.2%,99.9%,101%,100%,91.4%,98.9%,108%
COc1ccc(CSc2nc3cc(OC)c(OC)cc3c(=O)n2-c2ccc(OC)cc2OC)cc1,78.3%,78.4%,80.6%,101%,90.6%,75.5%,68.6%,80.8%,95.7%,101%,97.7%,87.1%,82.6%,75.4%,75.5%,86.4%,89.6%,96.8%,93.4%,97%
COC(=O)[C@]12CC[C@@H](C)[C@H](C)[C@@H]1C1=CC[C@@H]3[C@@]4(C)C[C@@H](O)[C@H](O)[C@@](C)(CO)[C@@H]4[C@H](O)C[C@@]3(C)[C@]1(C)CC2,-50% (active),-42.8% (active),-29% (active),-59.5% (active),-72.5% (active),-56% (active),-78.9% (active),-62.3% (active),-65.1% (active),-87.5% (active),-82.5% (active),-31.7% (active),-55.9% (active),-66.3% (active),-81.6% (active),-31% (active),-78.5% (active),-58.4% (active),-85.1% (active),-71.3% (active)
Nc1ncc(-c2ccc(C(F)(F)F)cc2)c(NC2CCCCCC2)n1,11.9%,39.6%,66.7%,57.7%,44.9%,-12.1% (active),-6.45% (active),18.6%,51.3%,38.5%,64.2%,16.2%,-21.4% (active),65.1%,50.3%,56.1%,-20.9% (active),65.2%,-13.5% (active),27.8%
CCCCCCCOc1cccc(/C=C2/C(=O)N=C3SCCCN32)c1,70.7%,64.5%,89.1%,85.7%,82%,62.8%,23.6%,94.9%,80.4%,81.2%,55.7%,37%,81.6%,65.8%,83.7%,85%,75.1%,92.7%,68.4%,71%
